# In PubChem BioAssay (NCI):
# This is part of a sample that, as a whole, favours compounds with a hit. Of some 83,000 tested, about 20% had one in any assay.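 Results are percent growth after 48 hours of single-concentration exposure. 100 means growth as in untreated cells, lower positive values show inhibition; negative values down to -100 show cell death.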 Unmarked numbers belong to inactive results. Active and inactive are the calls of the source. The calls were made as follows: active = growth percent below 10; inactive = the rest.
# Assays:
# Experiment in all cases: NCI-60 one-dose screen, 48 h (100 = growth as untreated, 0 = no growth, -100 = all killed)
# Details in all cases: 10 µM unless noted
# SK-MEL-2 melanoma = system: SK-MEL-2 melanoma
# EKVX NSCLC = system: EKVX NSCLC
# SN12C renal = system: SN12C renal
# UO-31 renal = system: UO-31 renal
# TK-10 renal = system: TK-10 renal
# ACHN renal = system: ACHN renal
# A498 renal = system: A498 renal
# CCRF-CEM leukemia = system: CCRF-CEM leukemia
# MOLT-4 leukemia = system: MOLT-4 leukemia
# SR leukemia = system: SR leukemia
# RPMI-8226 leukemia = system: RPMI-8226 leukemia
# OVCAR-8 ovarian = system: OVCAR-8 ovarian
# OVCAR-5 ovarian = system: OVCAR-5 ovarian
# OVCAR-4 ovarian = system: OVCAR-4 ovarian
# SK-OV-3 ovarian = system: SK-OV-3 ovarian
# IGROV1 ovarian = system: IGROV1 ovarian
# OVCAR-3 ovarian = system: OVCAR-3 ovarian
# HS 578T breast = system: HS 578T breast
# NCI/ADR-RES ovarian = system: NCI/ADR-RES ovarian
# T-47D breast = system: T-47D breast
Structure (SMILES),growth (SK-MEL-2 melanoma),growth (EKVX NSCLC),growth (SN12C renal),growth (UO-31 renal),growth (TK-10 renal),growth (ACHN renal),growth (A498 renal),growth (CCRF-CEM leukemia),growth (MOLT-4 leukemia),growth (SR leukemia),growth (RPMI-8226 leukemia),growth (OVCAR-8 ovarian),growth (OVCAR-5 ovarian),growth (OVCAR-4 ovarian),growth (SK-OV-3 ovarian),growth (IGROV1 ovarian),growth (OVCAR-3 ovarian),growth (HS 578T breast),growth (NCI/ADR-RES ovarian),growth (T-47D breast)
CCOC(=O)c1c(C)nc2c(c1N)/C(=C/c1ccccn1)C(=O)N2Cc1ccccc1,-26.1% (active),24.8%,8.15% (active),-65.6% (active),2.08% (active),0.89% (active),54.6%,2.47% (active),-12.8% (active),-11.8% (active),-25.8% (active),-7.26% (active),64.1%,47.8%,65.9%,-10.6% (active),-19% (active),33.2%,-3.17% (active),9.22% (active)
CCCCCCCc1n(Cc2ccc3ccccc3c2)c2ccccc2[n+]1Cc1ccc2ccccc2c1,-74.9% (active),-73.5% (active),-79.8% (active),-88.1% (active),-87.3% (active),-87.4% (active),-93.3% (active),-59.1% (active),-68% (active),-60.4% (active),-53% (active),-69.8% (active),-83.7% (active),-62.5% (active),-91.7% (active),-67.5% (active),-86.7% (active),-42.7% (active),-35% (active),-74.2% (active)
COc1cc(C2CC(c3ccc(Nc4nc(NCCO)nc(NCCO)n4)cc3)=NN2c2cc(Cl)cc(Cl)c2)cc(OC)c1OC (stereo not given),85%,35.2%,13.1%,49.4%,-25.7% (active),67.3%,96.8%,19.3%,16.3%,-9.38% (active),-13.8% (active),11.9%,54.6%,-20.1% (active),108%,4.18% (active),-22.5% (active),-14.5% (active),53.1%,75.4%
COc1cccc2c1-c1ccccc1C2=O,34.3%,40.7%,53.9%,47.1%,66.7%,50%,7.69% (active),5.55% (active),73.9%,40.4%,14.9%,21.5%,65.6%,56.5%,30.6%,33.3%,-26.4% (active),19.6%,8.62% (active),33.2%
CCCCN(CCCC)CC(CN(CC)CC)OC(=O)Nc1ccccc1 (stereo not given),99.4%,91.7%,94.4%,69.7%,85.5%,99.2%,117%,98.1%,80.8%,86.3%,96.7%,106%,76.7%,77.1%,87.4%,57%,108%,113%,82.4%,92.2%
NCCN1CCNCC1,111%,114%,92%,90.7%,106%,106%,92.9%,97%,102%,99.7%,79.2%,112%,94%,100%,101%,104%,109%,98%,102%,86.2%
COc1cc2c(Nc3ccc(NC(=O)Nc4ccc(Cl)c(C(F)(F)F)c4)c(Cl)c3)ncnc2cc1OCCCN1CCN(C)CC1,-37.9% (active),52.5%,18.6%,54.9%,20.5%,35%,39.7%,-15.4% (active),-43.7% (active),-40.5% (active),-39% (active),13%,31%,-9.14% (active),20.4%,-2.58% (active),11%,-8.65% (active),93.3%,22.2%
